Here are results for 40 molecules from PubChem BioAssay AID1573 (National Center for Advancing Translational Sciences (NCATS), 2009).

Records with an inconclusive call do not appear. Values without a mark were called inactive. The source made the active and inactive calls. Calls come from the whole dose curve; as a rule, active = well fitted inhibition curve with a large enough effect; inconclusive = small, poorly fitted or top-dose-only effect; inactive = no such curve, though single readings can be large or run the other way.

Chain of Thyroid hormone receptor beta (Homo sapiens) (P10828 whole entry, looked up, the tested form may be a part): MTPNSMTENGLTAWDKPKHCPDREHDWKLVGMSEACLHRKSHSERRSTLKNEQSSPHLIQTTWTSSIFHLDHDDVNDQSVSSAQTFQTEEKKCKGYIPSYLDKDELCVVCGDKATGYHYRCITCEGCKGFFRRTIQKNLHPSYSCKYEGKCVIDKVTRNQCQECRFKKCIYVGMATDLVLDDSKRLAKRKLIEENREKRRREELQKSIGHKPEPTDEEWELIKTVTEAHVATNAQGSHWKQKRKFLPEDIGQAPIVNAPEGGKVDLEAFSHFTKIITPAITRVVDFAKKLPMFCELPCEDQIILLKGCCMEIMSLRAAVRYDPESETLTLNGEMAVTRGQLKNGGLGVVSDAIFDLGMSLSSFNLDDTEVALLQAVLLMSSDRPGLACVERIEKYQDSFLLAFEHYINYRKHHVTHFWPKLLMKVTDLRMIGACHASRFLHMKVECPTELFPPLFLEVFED

The target in the assay is Thyroid hormone receptor beta (Homo sapiens) (UniProt P10828). The assay is described as follows: Concentration Response Confirmation Assay for Inhibitors of the Interaction of Thyroid Hormone Receptor and Steroid Receptor Coregulator 2. To be noted: TRb LBD + Texas Red SRC2 peptide, fluorescence polarization, 5 h; series mostly up to 92.2 µM; activity, negative = inhibition: at the top concentration. From the text:
NIH Molecular Libraries Probe Production Network [MLPCN] NIH Chemical Genomics Center [NCGC] MLPCN Grant: DK058080 Assay Provider: R. Kip Guy, St. Jude Children's Research Hospital NCGC Assay Overview: Thyroid receptor (TR) regulates many homeostatic processes including basal metabolism, cardiovascular function, body weight, and lipid trafficking. TR modulators are potential therapeutics for obesity and hyperlipidemias but current thyroid analogs have undesirable side effects, particularly cardiac stimulation. To identify inhibitors that specifically prevent the interaction of TR with the steroid receptor coregulator 2 (SRC2), a fluorescence polarization assay was screened. This assay detects interaction of the ligand-binding domain of human TRb with a Texas Red labeled SRC2 peptide, corresponding to a 20 amino acid region of the nuclear receptor interaction domain (Arnold et al., 2006). Small molecule inhibitors that block the interaction of TR and SRC2 are detected by a decrease in fluorescence polarization. This assay is a confirmation assay for AID 1469. Arnold, L. A.; Estebanez-Perpina, E.; Togashi, M.; Shelat, A.; Ocasio, C. A.; McReynolds, A. C.; Nguyen, P.; Baxter, J. D.; Fletterick, R. J.; Webb, P.; Guy, R. K. A high-throughput screening method to identify small molecule inhibitors of thyroid hormone receptor coactivator binding. Sci STKE 2006, p 13.
NCGC Assay Protocol Summary: For screening, 5 uL/well 0.6 uM TRb and 20 nM SRC2 Texas Red in protein buffer (20mM Tris hydrochloride, 100mM NaCl, 10% glycerol, 1mM EDTA, 0.01% NP-40, 1mM DTT, 1uM T3 and 5% DMSO) was dispensed into black solid 1536-well plates (Grenier) using a solenoid-based dispenser. Following transfer of 23 nL compound or DMSO vehicle by a pin tool, the plates were centrifuged 15 s at 1000 RPM and incubated 5 hr at ambient temperature. The plates were read by an Envision (Perkin Elmer) to detect fluorescence polarization of SRC2 Texas Red (555 nm excitation and 632 nm emission). Data were normalized to unbound (all components except TRb) and bound SRC2 Texas Red controls. In this assay, we provide % activity data for each concentration as well as potencies for the active compounds. Keywords: NIH Roadmap, MLPCN, MLI, MLSMR, qHTS, NCGC, qHTS, thyroid hormone receptor, steroid receptor coactivator, fluorescence polarization
For `CN(CCO)c1nc(N)c2c(N)nc3c(c2c1C#N)CC(=O)N3C1CCCC1`, the “activity, negative = inhibition” value is -12%.
Regarding `O=c1[nH]c(Nc2ccccc2)cc2ccccc12`, the Potency is 35.5 µM (active).
The same measure, in the same setting: as for `CCCCOc1ccc(C(=O)CCN2CCOCC2)cc1`, the figure is 5.01 µM (active).
On the same count and under the same terms, under `Cc1ccccc1Nc1cc2ccccc2c(=O)[nH]1` stands 15.8 µM (active); under `COc1cc(C(c2c(C)[nH][nH]c2=O)c2c(C)[nH][nH]c2=O)ccc1OC(=O)c1cccc(C)c1`, 31.6 µM (active).
On the same count and under the same terms, under `Oc1ccc2ccccc2c1C=NC12CN3CCN(CN(C3)C1)C2` stands 28.2 µM (active).
Turning to `Nc1cc(-c2ccccc2)c[nH]c1=O`, the “activity, negative = inhibition” value was -24.2%.
With `C=CCNC(=O)/C(C#N)=C\c1cc(Cl)c(OCC)c(OC)c1`, the Potency is 35.5 µM (active).
The same measure, in the same setting: under `Cc1cc(N=Cc2c(O)ccc3ccccc23)no1` stands 28.2 µM (active).
As to `CN1N=C(C(C)(C)C)CC1=O`, the “activity, negative = inhibition” value is -8.25%.
Regarding `CCCc1cc(=O)[nH]c(=S)[nH]1`, the “activity, negative = inhibition” value is 2.69%.
For `Cc1nc2ccccc2n2c(O)c(CC(=O)O)cc12`, the Potency was 35.5 µM (active).
As to `Cc1nnc(SCC(=O)Nc2ccc(N(C)C)cc2)[nH]c1=O`, the “activity, negative = inhibition” value was -22.7% [at 184 µM].
On the same count and under the same terms, as for `CC1=NN(Cc2ccccc2)C(=O)C1`, the figure is -18.9%.
Regarding `O=C(NNc1cc(N2CCOCC2)nc(N2CCOCC2)n1)c1ccc(Cl)c(Cl)c1`, the Potency is 31.6 µM (active).
As for `O=C(O)C1C2C=CC(O2)C1C(=O)Nc1ccc(S(=O)(=O)N2CCc3ccccc32)cc1` (stereo not given), the Potency is 39.8 µM (active).
Still for that read-out and setting: as for `O=C(O)/C=C/C(=O)Nc1ccc(SC(F)(F)C(F)(F)C(F)(F)F)cc1`, the figure is 7.94 µM (active).
On to `O=C1CCCC(O)=C1N=Nc1cccc(S(=O)(=O)N2CCOCC2)c1`, for which the “activity, negative = inhibition” value is -22.7%.
On to `Oc1ccc2ccccc2c1/C=N/c1nc2c(s1)CCCC2`, for which the Potency was 28.2 µM (active).
Still for that read-out and setting: as for `CS(=O)(=O)c1ccc(C(=O)OCC(=O)NC(=O)C2CCCCC2)cc1[N+](=O)[O-]`, the figure is 10 µM (active); as for `C=CC(=O)OCCOc1ccccc1`, 112 µM (active).
As for `Cc1cc2ccccc2n1CCNC(=O)C(C)Oc1ccccc1` (stereo not given), the “activity, negative = inhibition” value was -23%.
On the same count and under the same terms, as for `CCCCCCN=CC1=C(O)CC(C)(C)CC1=O`, the figure is -8.95%; as for `Cc1ccc(OC(=S)Nc2ccc(O)cc2)cc1`, -4.64%.
With `COc1cc(/C=C(\C#N)C(=O)NCC2CCCO2)ccc1OCCC(C)C` (stereo not given), the Potency was 35.5 µM (active).
Still for that read-out and setting: under `CN1CCc2ccc3c4c2[C@]1(C)Cc1cccc(c1-4)OCO3` stands 89.1 µM (active).
Same read-out and setting: as for `O=C(O)/C=C/C(=O)Nc1ccc(OC(F)(F)F)cc1Br`, the figure is 50.1 µM (active); as for `COc1ccc(-c2nc(CS(=O)CC(=O)NCc3ccccn3)c(C)o2)cc1` (stereo not given), 35.5 µM (active); as for `COn1c2c(c3c4nonc4ccc31)CCCC2`, 35.5 µM (active).
Consider `Cn1cc[nH]c1=S`, for which the “activity, negative = inhibition” value was -4.85%.
Still for that read-out and setting: as for `Cn1c(NNC(=O)c2c(F)cccc2F)cc(=O)n(C)c1=O`, the figure is -7.88%.
Consider `C=CCNC(=O)/C(C#N)=C/c1c(C)nn(-c2ccc(Cl)cc2)c1Cl`, for which the Potency was 17.8 µM (active).
Still for that read-out and setting: as for `CCCCOc1ccc(C(=O)CCN2CCCCC2)cc1`, the figure is 5.01 µM (active).
Same read-out and setting: as for `Oc1ccc2ccccc2c1/C=N/c1nccs1`, the figure is 31.6 µM (active).
For the molecule `O=c1cc(C23CC4CC(CC(C4)C2)C3)[nH][nH]1`, the “activity, negative = inhibition” value was -5.48%.
Still for that read-out and setting: under `CC(NC(=O)Nc1ccc(O)cc1)(C(F)(F)F)C(F)(F)F` stands -30.8%.
For the molecule `Nc1cc(-c2ccncc2)c[nH]c1=O`, the “activity, negative = inhibition” value is -4.94%.
The same measure, in the same setting: as for `O=C(Nc1nc2ccc(Cl)cc2s1)c1ccc(N2CCCCC2)c([N+](=O)[O-])c1`, the figure is -30%; as for `Cc1cccc(Cn2c(C(=O)OC(C)C)cc3c2ccn3C)c1`, -13.5%.
As to `O=C(NNc1cc(N2CCOCC2)nc(N2CCOCC2)n1)c1ccc([N+](=O)[O-])cc1`, the Potency was 20 µM (active).
